Here are results for 40 molecules from PubChem BioAssay (EPA / NIEHS).

Usually AC50 stands for the midpoint of the concentration-response curve, whichever way the signal moves.

Molecules are shown by their SMILES. Activity calls are given as the source filed them. How the source made its calls: active means hit-call score of the fitted dose curve at least 0.9, where 1 is the maximum; inactive means score below 0.9.

Read-out in this assay: CFLAR gene, CFLAR (gene 8837)
Put plainly: LTEA_HepaRG_CFLAR: Life Technologies and Expression Analysis (LTEA) Assay for CFLAR gene using HepaRG (AID 2283455). Particulars: mRNA level, 48 h; actives raise or lower the signal. The procedure: LTEA_HepaRG is a cell based, multiplexed-readout assay that uses HepaRG, a human liver cell line, with measurements taken at 48 hours after chemical dosing on a 96-well plate.LTEA_HepaRG_CFLAR is one of 102 assay component(s) measured in the LTEA HepaRG cell culture assay. It is a marker of Cell proliferation, survival, death.Data from the assay component LTEA_HepaRG_CFLAR was analyzed into 1 endpoint. This assay endpoint, LTEA_HepaRG_CFLAR, was analyzed with bidirectional fitting relative to DMSO as the negative control and baseline of activity. Using a type of inducible reporter, measures of mRNA induction for gain or loss-of-signal activity can be used to understand regulation of transcription factor activity. To generalize the intended target to other relatable targets, this assay endpoint is annotated to the cell cycle intended target family, where the subfamily is Cell proliferation, survival, death.
A total of 1060 chemcials from the ToxCast library were tested in eight-point concentration-response experiments. Cell culture and cytotoxicity assays were conducted at Thermo Fisher Scientific's Custom Services facility (Madison, WI). A single lot of human HepaRG cells (Thermo Fisher Scientific, Frederick, MD) was used for the cell culture experiments. 96-well format collagen type I coated plates of human HepaRG cells were prepared using established methods. Briefly, cryopreserved HepaRG cells were thawed, plated at a density of approximately 100,000 cells/well in HepaRG Thaw, Plate, and General Purpose media (HPRG770, Thermo Fisher Scientific), and incubated for 48 hours. 0.5% DMSO was selected as vehicle control to balance the requisite need of DMSO in HepaRG cultures to maintain differentiation (for example, baseline metabolism, proportions of hepatocytes vs. cholangiocytes), while enabling further hepatic receptor pathway activation (for example, PXR and CAR) in response to chemical exposure. 48 hours after plating, the culture medium was replaced with HepaRG Serum-Free Incudtion Media. Cells were exposed to each test chemical in duplicate and maintained in CO2 incubators for another 48 hours. Chemical plates were thawed to room temperature and 200x concentrations of treatment groups were prepared. 8-point conentration-reponse curves were made with the highest exposure at 100 uM, followed by half-log dilutions, all in 0.5% DMSO. Each test plate contained variouse controls, induction positive controls (1mM phenobarbital), cytotoxicity positive controls ([…] aflatoxin B1), vehicle controls (0.5% DMSO), and total lysis controls (0.5% DMSO). Cell morphology images were taken using an Essen IncuCyte FLR automated microscope, with six 96-well plates imaged in about 24 minutes. Images were captured and exported and JPEG files. Spent culture media was transfered to black-well plates for the LDH assay, and remaining media was sorted at -80 C for later use. Cells were treated with RLT buffer and frozen until shipped for gene expression analysis. Total RNA was isolated from the cell suspension in 75 uL of Buffer RLT (Qiagen, Germantown, MD 20874) by Quintiles/Expression Analysis (Durham, NC) using a custom isolation procedure. Total RNA from each plate well was transferred to a preamplification plate. Fluidigm's 96.96 Dynamic ArrayTM (Fluidigm, Amsterdam, the Netherlands) technology was used for gene expression analyses by quantitative reverse transcription polymerase chain reaction (qRT-PCR, performed by Quintiles/Expression Analysis, Durham, NC)89. Standard TaqManTM Assays (Applied Biosystems/ThermoFisher Scientific, Foster City, CA) were used to assess the expression of 93 genes selected based on their selectivity and sensitivity to important hepatic receptors known to be modulated by environmental chemicals; importance in human hepatocyte functionality; and hepatotoxicity. […]
Take `CCCCC(CC)COP(=O)(OCC(CC)CCCC)OCC(CC)CCCC` (stereo not given): the molecule was called inactive.

As to `CC(N)=O`, the result was inactive.

For the molecule `CCCCC(CC)COC(=O)CCCCCCCC(=O)OCC(CC)CCCC` (stereo not given), the molecule was classed as inactive.

With `O=C(NS(=O)(=O)/C=C/c1cccs1)c1ccc(F)cc1Br`, the outcome was inactive.

`CCCCC(CC)CO` (stereo not given): the molecule was called inactive.

As for `S=c1[nH]c2ccccc2s1`, the molecule was classed as inactive.

As for `COc1ccc(C(=O)Nc2nc3ccccc3c(NCc3ccccc3)c2C#N)cc1`, the molecule was called inactive.

Turning to `Cc1c(C)c2c(c(C)c1O)CCC(C)(COc1ccc(CC3SC(=O)NC3=O)cc1)O2` (stereo not given), the outcome was inactive.

In the case of `COc1ccc(OC(F)(F)F)cc1CN[C@H]1CCCN[C@H]1c1ccccc1`, the AC50 is 84.1 µM (active).

With `Nc1nc(=S)c2[nH]cnc2[nH]1`, the molecule was called inactive.

As to `CCCCOC(=O)CCCCC(=O)OCCCC`, the molecule was called inactive.

Consider `CCN(CC)CCOc1ccc(C(=C(Cl)c2ccccc2)c2ccccc2)cc1`, for which the result was inactive.

On to `O=NO`, for which the molecule was classed as inactive.

As for `O=C(O)CC(O)(CC(=O)O)C(=O)O`, the molecule was called inactive.

Take `N[C@@H](Cc1c[nH]c2ccccc12)C(=O)O`: the molecule was classed as inactive.

For the molecule `CCCC[C@H]1CN(CC2CCOCC2)C(=O)OC12CCN(C1(C)CCN(C(=O)c3c(C)ncnc3C)CC1)CC2`, the molecule was classed as inactive.

As to `O=C1CCCCC1`, the result was inactive.

Regarding `CC1(C)C(=O)NC(=O)N1CO`, the call was inactive.

For the molecule `CSc1ccc(Oc2ccc(S(N)(=O)=O)cc2CN(C)C)cc1C`, the molecule was called inactive.

For the molecule `Oc1ccc(O)cc1`, the molecule was classed as inactive.

For `C/C=C/c1ccc(OC)cc1`, the outcome was inactive.

For `NCCOCCOCCN`, the result was inactive.

In the case of `CN(C)C(=O)NC1(c2ccccc2)CCN(CC[C@@]2(c3ccc(F)c(F)c3)CN(C(=O)c3ccccc3)CCO2)CC1`, the outcome was inactive.

Consider `CC(C)NCC(O)c1ccc(O)c(O)c1` (stereo not given), for which the half-maximal activity concentration (AC50) was 0.238 µM (active).

For the molecule `CO[C@@H]1COCC[C@@H]1N[C@@H]1CC[C@@](C(=O)N2CCc3ncc(C(F)(F)F)cc3C2)(C(C)C)C1`, the molecule was called inactive.

For `CC(C)(C)c1ccccc1`, the call was inactive.

For the molecule `NC(=Nc1ccccc1)Nc1ccccc1`, the result was inactive.

As to `O=C(N[C@@H](c1ccccc1)[C@@H]1CCCCN1)c1cccc(C(F)(F)F)c1Cl`, the AC50 is 77.2 µM (active).

On to `c1ccc2occc2c1`, for which the outcome was inactive.

On to `OCC(O)CO`, for which the outcome was inactive.

As to `CCCCCCCCCCCCCCCCO`, the outcome was inactive.

For the molecule `Oc1ccccc1O`, the outcome was inactive.

As for `Cc1cc(SC2=C(O)C[C@@](CCc3ccc(N)cc3)(C(C)C)OC2=O)c(C(C)(C)C)cc1CO`, the molecule was called inactive.

As for `CS(=O)(=O)c1ccc([C@@H](C[C@H]2CCC(=O)C2)C(=O)Nc2cnccn2)cc1Cl`, the AC50 is 0.753 µM (active).

For the molecule `CC(C)COC(=O)CCCCC(=O)OCC(C)C`, the outcome was inactive.

For `O=Cc1ccccc1C=O`, the molecule was classed as inactive.

Regarding `C/C=C/C=C/C(=O)O`, the molecule was classed as inactive.

With `CC(=O)[C@@]1(O)CC[C@H]2[C@@H]3CCC4=CC(=O)CC[C@]4(C)[C@H]3CC[C@@]21C`, the outcome was inactive.

Consider `CCc1nc(N)nc(N)c1-c1ccc(Cl)cc1`, for which the call was inactive.

With `OCC(CO)n1cnc(-c2ccc(F)cc2)c1-c1ccnc(Oc2ccccc2)n1`, the molecule was classed as inactive.
